Reference: PubChem BioAssay AID493229 (Broad Institute, 2011)
Potency and affinity values are given separately. Records with an inconclusive call do not appear. A call without a number means that no potency is given here. Calls of active or inactive are those of the source. No rule for the calls is given here.

Target: Protein RecA (Mycobacterium tuberculosis (strain ATCC 25618 / H37Rv)) (UniProt P9WHJ3)
Assay: Mycobacterium tuberculosis RecA intein splicing inhibitors, confirmatory dry powder dose response (AID 493229)

Sequence of Protein RecA (Mycobacterium tuberculosis (strain ATCC 25618 / H37Rv)) (P9WHJ3 whole entry, looked up): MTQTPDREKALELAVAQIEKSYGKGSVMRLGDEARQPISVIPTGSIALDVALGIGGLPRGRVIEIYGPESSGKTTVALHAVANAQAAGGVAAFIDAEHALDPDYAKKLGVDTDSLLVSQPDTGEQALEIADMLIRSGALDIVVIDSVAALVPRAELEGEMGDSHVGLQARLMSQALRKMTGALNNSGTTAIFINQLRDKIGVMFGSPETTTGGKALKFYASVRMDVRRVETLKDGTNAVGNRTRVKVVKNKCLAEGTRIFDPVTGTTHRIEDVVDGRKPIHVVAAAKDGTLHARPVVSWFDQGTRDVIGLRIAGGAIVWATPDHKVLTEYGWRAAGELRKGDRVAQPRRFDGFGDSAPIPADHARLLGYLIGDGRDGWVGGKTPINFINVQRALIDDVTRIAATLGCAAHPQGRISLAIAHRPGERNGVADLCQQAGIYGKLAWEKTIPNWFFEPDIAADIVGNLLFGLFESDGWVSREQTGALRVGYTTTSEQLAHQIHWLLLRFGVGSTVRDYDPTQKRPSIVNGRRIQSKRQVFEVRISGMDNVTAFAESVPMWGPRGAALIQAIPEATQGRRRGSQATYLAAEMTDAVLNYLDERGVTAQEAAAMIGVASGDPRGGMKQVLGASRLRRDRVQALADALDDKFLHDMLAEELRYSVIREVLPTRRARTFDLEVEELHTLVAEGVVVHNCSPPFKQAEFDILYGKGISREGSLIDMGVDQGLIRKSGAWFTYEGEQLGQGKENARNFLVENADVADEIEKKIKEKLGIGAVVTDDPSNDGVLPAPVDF

SMILES: Nc1cn(-c2ccccc2)nc1-c1ccc(F)cc1
- outcome: inactive
